Most compounds without a hit are left out; they make up all but 9.9% or so of the library.
Tau fibril ThT: blocks human tau fibril formation measured by thioflavin T; hit rate 2.1% among 270,000; recombinant tau K18 P301L, heparin-induced fibrillization, ThT fluorescence; Potency, µM (top dose mostly 57.4 µM), without a hit: at the top dose activity, negative = inhibition, hits mostly inhibitors; note: nearly all actives have a fitted effect of over 55% in size
Target sequence (P10636 561-689 P618L limits assumed): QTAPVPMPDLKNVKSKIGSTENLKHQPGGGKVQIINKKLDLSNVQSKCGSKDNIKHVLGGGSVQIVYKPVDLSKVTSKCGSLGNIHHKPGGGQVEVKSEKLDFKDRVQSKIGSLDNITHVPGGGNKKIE
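Aggregation was driven by heparin (20 uM final) acting on recombinant tau […] bearing P301L in 100 mM sodium acetate pH 7; fibrils were detected with Thioflavin T.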
JMJD2E inh: inhibitors of human JMJD2E histone demethylase. Potency, µM (series often up to 57.1 µM), for inactives: top-dose activity change, negative = inhibition, usual class: inhibitors. JMJD2E catalytic domain, FDH-coupled NADH fluorescence (FDH is formaldehyde dehydrogenase). AID 2147. hit rate 1.6% among 230,000. B2RXH2; active = well fitted inhibition curve with a large enough effect, not every such curve was filed as active; inconclusive = small, poorly fitted or top-dose-only effect, or another doubt; inactive = no such curve, though single readings can be large or run the other way;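 note: 0% = wells with enzyme and -100% = buffer wells without enzyme; nearly all actives have a fitted effect of over 50% in size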
Target sequence (B2RXH2 1-337 limits assumed): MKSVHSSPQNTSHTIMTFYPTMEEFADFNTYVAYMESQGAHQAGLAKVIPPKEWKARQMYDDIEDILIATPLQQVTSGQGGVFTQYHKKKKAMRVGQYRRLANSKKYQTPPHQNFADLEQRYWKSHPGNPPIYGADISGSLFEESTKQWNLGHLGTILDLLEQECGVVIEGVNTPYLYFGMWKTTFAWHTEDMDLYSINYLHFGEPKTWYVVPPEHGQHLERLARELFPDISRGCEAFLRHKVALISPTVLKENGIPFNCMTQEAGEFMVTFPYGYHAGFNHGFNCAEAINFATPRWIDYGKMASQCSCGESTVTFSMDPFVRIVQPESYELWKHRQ
Tau fluor cs: counter-screen for tau fibril formation inhibitors. tau K18 P301L Alexa594 fluorescence, heparin fibrillization. Potency, µM (doses to about 57.7 µM), inactives show at the top dose activity change, negative = decrease. hit rate 0.93% among 280,000; note: nearly all actives have a fitted effect of over 55% in size
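Human tau K18 P301L (15 uM unlabeled, 0.24 uM Alexa 594-labeled) in 100 mM sodium acetate pH 7 with 20 uM heparin, 6 hr at 37 C. ThT 30 uM added, 1 hr ambient; Alexa 594 FP and total fluorescence read at 555/632 nm.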
Tau fibril FP: blocks human tau fibril formation measured by polarization. P10636. K18 P301L tau heparin fibrillization, Alexa594 FP, 6 h. Potency, µM (titrated, usually from 57.7 µM), for the others: at the top dose activity, negative = inhibition, actives largely listed as inhibitors. hit rate 0.39% among 280,000. AID 1468; note: nearly all actives have a fitted effect of over 55% in size
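Steps: dispense K18 P301L tau (15 uM plus 0.24 uM Alexa 594 tracer, final) in pH 7 sodium acetate; add compound; add heparin (20 uM final); incubate 6 hr, 37 C; add ThT (30 uM final); after 1 hr ambient, read FP.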
HPGD block: blocks human HPGD enzyme activity; P15428; purified HPGD, NADH fluorescence kinetic, PGE2 substrate; Potency, µM, for inactives: at the top dose activity change, negative = inhibition, hits mostly inhibitors; hit rate 4.3% among 150,000; AID 894; active = well fitted inhibition curve with a large enough effect, not every such curve was filed as active; inconclusive = small, poorly fitted or top-dose-only effect, or another doubt; inactive = no such curve, though single readings can be large or run the other way
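20 nM HPGD preincubated 15 min at room temperature with compound in 50 mM Tris-HCl pH 8, 0.01% Tween 20. Started with 1 mM NAD+ and 30 uM prostaglandin E2; NADH fluorescence (360/450 nm) read 5 times over 30-s intervals, last minus first.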
ALDH1A1 inh: ALDH1A1 (human) enzyme inhibition; Purified ALDH1A1, NADH fluorescence, propionaldehyde substrate; Potency, µM (top dose mostly 75.3 µM), for the others: at the highest dose activity, negative = inhibition, usual class: inhibitors; hit rate 7.3% among 220,000; AID 1030; active = well fitted inhibition curve with a large enough effect, not every such curve was filed as active; inconclusive = small, poorly fitted or top-dose-only effect, or another doubt; inactive = no such curve, though single readings can be large or run the other way;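 note: plate controls were no enzyme wells and a reference inhibitor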
* = called active by the depositor; u = inconclusive; x = not tested or not shown; [ ] = remark or other dose. Unless noted, calls come from the whole dose curve; as a rule, active = well fitted curve in the direction sought with a large enough effect; inconclusive = small, poorly fitted or top-dose-only effect, or another doubt; inactive = no such curve, though single readings can be large; an effect the other way counts as inactive or inconclusive. Unless noted, % is set by controls: 0 for no effect and ±100 for the full control effect; potency is the fitted concentration of half-maximal effect.

SMILES	Tau fibril ThT	JMJD2E inh	Tau fluor cs	Tau fibril FP	HPGD block	ALDH1A1 inh
OC1CCCN(Cc2ccc3c(c2)Cc2ccccc2-3)C1 (centres undefined)	7%	-6%	4%	1%	-3%	4%
COC(=O)c1cn(NC(=O)Cc2ccccc2Br)c(=O)c2ccccc12	-3%	1%	-7%	1%	x	u
CCCCC(=O)NC(=S)NNS(=O)(=O)c1ccccc1	-10%	-17%	-2%	-1%	20µM*	8.9µM*
O=C1C(C=Nc2ccccc2)=C(O)c2ccccc21	u	9%	-14%	7%	-20%	-5%
O=C(NCCc1cccc(F)c1)/C(=C/c1cccnc1)NC(=O)c1ccccc1	-1%	-24%	-4%	9%	-9%	5%
CC1CCc2c(sc3nc(SCC(=O)NCc4ccco4)nc(N)c23)C1 (centres undefined)	u	u	-16%	2%	14µM*	5%
Cc1cccc(NC(=O)c2nc[nH]c2C(=O)N[C@@H](CC(C)C)C(=O)OC(C)(C)C)c1	8%	u	u	13µM*	x	x
CCCCOC(=O)Nc1ccc(C(N)=O)cc1	-7%	-4%	-4%	5%	-3%	11%
CCOc1ccc(-n2cnnn2)cc1S(=O)(=O)NC1CC1	-7%	6%	-8%	-10%	-20%	4%
CCN(CC)S(=O)(=O)c1ccc(N2CCOCC2)c(NS(=O)(=O)c2ccc(C)cc2)c1	-16%	-10%	-19%	4%	-22%	2.2µM*
CC(C)=CCc1c(O)cc2oc3c(CC=C(C)C)c(O)c(O)c(CC=C(C)C)c3c(=O)c2c1O	u	28µM*	14µM*[quencher]	-5%	x	x
COC(=O)c1c(C(=O)OC)c2cccc3cc(-c4ccccc4)c4ccc1c4n32	3.5µM*	2.5µM*	u	-14%	-22%	-11%
Nc1cc(-c2cccc(F)c2)nn1S(=O)(=O)c1cccc2nsnc12	-2%	4%	-5%	11%	-15%	6%
C/C(=N\Nc1cccc(C(F)(F)F)c1)c1ccc(O)cc1	u	-8%	u	8%	x	20µM*
N#Cc1c(-c2ccccc2)nc(SCC(=O)Nc2ccccc2F)[nH]c1=O	5%	0%	-1%	7%	16µM*	u
COCCOC(=O)c1c(C)n(S(=O)(=O)c2ccc(C)cc2)c2ccc(NS(=O)(=O)c3ccc(C)cc3)cc12	4%	x	u	u	x	x
O=C(CN1CCN(c2ccccn2)CC1)Nc1cccc(C(F)(F)F)c1	-15%	-23%	-12%	-2%	5%	9.5µM*
COC(=O)CSc1nc2c(c(=O)n(C)c(=O)n2C)n1CCCc1ccccc1	-4%	6%	-6%	-7%	-2%	-11%
Cc1ccc2cc(C(c3nnnn3C3CCCC3)N3CCN(c4ccc(F)cc4)CC3)c(=O)[nH]c2c1 (centres undefined)	u	u	-19%	-15%	-25%	11µM*
COc1ccc(S(=O)(=O)N(CC(=O)Nc2ccccc2Br)Cc2ccccc2)cc1	-8%	x	u	-10%	x	x
Cc1ccc(Oc2ncccc2C(=O)NCC(=O)O)cc1	-11%	5%	-11%	-5%	x	11%
CCN(CC(=O)Nc1ccc2c(c1)OCCO2)C(=O)/C=C/c1ccc(F)cc1	-2%	0%	-6%	0%	x	4%
O=C(NC1CC1)C1CCCN1S(=O)(=O)c1ccc2ccccc2c1 (centres undefined)	-5%	14%	-5%	2%	-8%	-5%
Cc1ccc2c(c1)C1C=CCC1C(C(=O)O)N2 (centres undefined)	14µM*	u	u	u	20µM*	u
CCOc1ccc(CCNC(=O)CN2N=C(c3ccccc3)CCC2=O)cc1OCC	-8%	x	-16%	1%	x	x
CCc1ccccc1NC(=O)CN1C(=O)C2CCCN2c2ncc(Cl)cc21 (centres undefined)	-24%	-7%	-4%	5%	-10%	18µM*
COc1ccc(CCCc2nnc(SCC(=O)Nc3ccc(Cl)cc3)o2)cc1	-15%	x	-18%	u	x	x
Cc1cc(Cl)ccc1OCC(=O)N(Cc1ccco1)C1CCS(=O)(=O)C1 (centres undefined)	-9%	4%	-21%	-11%	x	x
